# Reference: the supplement of paper PMC7695840
# Where a name gives a salt, the structure may show the parent alone.
# System: Staphylococcus aureus MW2 delta-mecA (mecA-)
# Assay: normalized GFP fluorescence (growth of mecA- strain) (fraction of control range); higher = more growth of mecA- strain
# Settings: compound concentration: 150 uM; cefoxitin: subinhibitory; fluorescent label: GFP
# How it was run: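 Two pre-induced S. aureus MW2 strains, one with the gene labeled by DsRed and one lacking it labeled by GFP, were mixed 1:1 in LB with a subinhibitory antibiotic dose set daily. The mix went at 5 µL/well onto 150 μM compound (1.5% DMSO) in 1536-well plates, single replicate, and grew unshaken 20 h at 37 °C, 90% humidity. DsRed (540/590) and GFP (485/520) values were scaled per plate between single-strain control medians, and plates with high untreated ratios or rows with DsRed/GFP >10 were left out.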
row,SMILES,normalized GFP fluorescence
1,C[C@@H]1O[C@@H](OC[C@H]2O[C@@H](Oc3c(-c4ccc(O)c(O)c4)oc4cc(O)cc(O)c4c3=O)[C@H](O)[C@@H](O)[C@@H]2O)[C@H](O)[C@H](O)[C@H]1O [Rutin (Rutoside)],0.394
2,"CC[C@H]1OC(=O)[C@H](C)[C@@H](O[C@H]2C[C@@](C)(OC)[C@@H](O)[C@H](C)O2)[C@H](C)[C@@H](O[C@@H]2O[C@H](C)C[C@H](N(C)C)[C@H]2O)[C@](C)(OC)C[C@@H](C)C(=O)[C@H](C)[C@@H](O)[C@]1(C)O [Clarithromycin (Biaxin, Klacid)]",0.181
3,CN1CCC[C@@H]1Cc1c[nH]c2ccc(CCS(=O)(=O)c3ccccc3)cc12,0.194
4,CN(C)CCCN1c2ccccc2Sc2ccc(C(F)(F)F)cc21,-0.00501
5,Cc1ccc(Nc2c(F)cccc2Cl)c(CC(=O)O)c1,0.0553
6,C[N+](C)(C)C[C@H](O)CC(=O)[O-],0.791
7,C[C@@H](c1ncncc1F)[C@](O)(Cn1cncn1)c1ccc(F)cc1F,0.309
8,COc1ccc(O)cc1,0.353
9,CN(C)CCC(c1ccccc1)c1ccccn1 (stereo not given),0.504
10,CC(NCCc1ccc(O)cc1)C(O)c1ccc(O)cc1 (stereo not given),0.828
11,Cc1c(C(=O)NN2CCCCC2)nn(-c2ccc(Cl)cc2Cl)c1-c1ccc(Cl)cc1,0.177
12,O=C(c1cc(Cc2n[nH]c(=O)c3ccccc23)ccc1F)N1CCN(C(=O)C2CC2)CC1 [Olaparib (AZD2281)],0.204
13,CC1CCC(NC(=O)N(CCCl)N=O)CC1 (stereo not given),0.55
14,COc1cc(Nc2ncc(F)c(Nc3ccc4c(n3)N(COP(=O)(O)O)C(=O)C(C)(C)O4)n2)cc(OC)c1OC [R788 (Fostamatinib)],0.503
15,OCCN1CCN(CCCN2c3ccccc3Sc3ccc(C(F)(F)F)cc32)CC1,0.0603
16,CNCC[C@H](Oc1cccc2ccccc12)c1cccs1,-0.0294
17,CC1=C(/C=C/C(C)=C/C=C/C(C)=C/C(=O)O)C(C)(C)CCC1,-0.00103
18,O=C(Oc1ccccc1C(=O)O)c1ccccc1O,0.297
19,CCCCCCNC(=O)n1cc(F)c(=O)[nH]c1=O [Carmofur],0.605
20,C[C@]12CCC(=O)C=C1CC[C@@H]1[C@@H]2[C@@H](O)C[C@@]2(C)[C@H]1CC[C@]2(O)C(=O)CO,0.268

row,SMILES,normalized GFP fluorescence
1,COc1nc(N)nc2c1ncn2[C@@H]1O[C@H](CO)[C@@H](O)[C@@H]1O [Nelarabine (Arranon)],0.298
2,NC(=O)c1ccccc1O,0.52
3,CC(C(=O)O)c1cccc(Oc2ccccc2)c1 (stereo not given),0.136
4,COc1ccc(CN(CCN(C)C)c2ncccn2)cc1,0.471
5,CC(=O)c1ccc2c(c1)N(CCCN1CCN(CCO)CC1)c1ccccc1S2,0.252
6,CC(=O)Oc1cc2c(s1)CCN(C(C(=O)C1CC1)c1ccccc1F)C2 (stereo not given) [Prasugrel (Effient)],0.226
7,OC[C@@H](O)[C@@H](O)[C@H](O)[C@@H](O)CO [Sorbitol (Glucitol)],0.227
8,CCOc1ccc(Cc2cc([C@@H]3O[C@H](CO)[C@@H](O)[C@H](O)[C@H]3O)ccc2Cl)cc1 [Dapagliflozin],0.454
9,CC1(C)S[C@@H]2[C@H](NC(=O)COc3ccccc3)C(=O)N2[C@H]1C(=O)O,0.0184
10,CCCc1cc(=O)[nH]c(=S)[nH]1,0.668
11,COc1cc(C)c(/C=C/C(C)=C/C=C/C(C)=C/C(=O)O)c(C)c1C [Acitretin],0.0102
12,Cc1nc(=O)c2cc(CN(C)c3ccc(C(=O)N[C@@H](CCC(=O)O)C(=O)O)s3)ccc2[nH]1 [Raltitrexed (Tomudex)],0.657
13,CC(=O)OCC(CCn1cnc2cnc(N)nc21)COC(C)=O,0.204
14,CNCCCN1c2ccccc2CCc2ccccc21,0.0357
15,CC(C)(C)NCC(O)c1ccc(O)c(CO)c1 (stereo not given) [Salbutamol sulfate (Albuterol)],0.318
16,CC(C)[N+](C)(CCOC(=O)C1c2ccccc2Oc2ccccc21)C(C)C,0.295
17,CCCCOc1cc(C(=O)NCCN(CC)CC)c2ccccc2n1 [Dibucaine (Cinchocaine) HCl],0.265
18,CN(C)CCOC(c1ccc(Cl)cc1)c1ccccn1 (stereo not given),0.55
19,CC(C)(S)[C@@H](N)C(=O)O,0.302
20,CCNC(=O)CCC/C=C\C[C@@H]1[C@@H](/C=C/[C@@H](O)CCc2ccccc2)[C@H](O)C[C@@H]1O [Bimatoprost],0.224
